Among the data in PubChem BioAssay AID1490 (National Center for Advancing Translational Sciences (NCATS), 2009) are largest response in the series, negative = inhibition and Potency values, retold here.

The campaign covered roughly 310,000 compounds. About 11,000 (3.5%) were called active. About 4% were inconclusive and are not listed. The call rests on the fitted dose curve; in most records, active means well fitted inhibition curve with a large enough effect; inconclusive means small, poorly fitted or top-dose-only effect, or another doubt; inactive means no such curve, though single readings can be large or run the other way. The full list was thinned out, with actives kept by preference.
Potency means the concentration at half of the fitted maximal effect.

For the experiment, the target named is 4'-phosphopantetheinyl transferase ffp (Bacillus subtilis) (UniProt Q9F4F7). Nature of the experiment: qHTS Assay for Inhibitors of Bacillus subtilis Sfp phosphopantetheinyl transferase (PPTase).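 Further: the enzyme is Sfp with the accession as filed and its product quenches rhodamine fluorescence.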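 On largest response in the series, negative = inhibition: 0% = enzyme reaction without inhibitor and -100% = no enzyme wells.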 Conditions: Biochemical Sfp PPTase activity. Summed up:
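Fluorescence-quenching assay: 15 nM Sfp-PPTase preincubated 15 min at room temperature with compound, then 5 uM rhodamine-CoA and 12.5 uM BHQ-2-labelled YbbR peptide added. Fluorescence (ex 525/em 598 nm) read at start and after 30 min; difference gives rate.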
On the technique in general: Quantitative high-throughput screening tests each substance at several concentrations.
On to `CC(C)(C)c1ccc(C(CC(=O)O)NS(=O)(=O)Cc2ccccc2)cc1` (stereo not given), for which the largest response in the series, negative = inhibition was -0.492% (inactive). Regarding `COc1ccc2[nH]cc(CCN3C(=O)c4ccc(C(=O)O)cc4C3=O)c2c1`, the largest response in the series, negative = inhibition was 20.2% (inactive). Turning to `COc1ccc(S(=O)(=O)NCCc2cc3ccc(C)c(C)c3[nH]c2=O)cc1`, the largest response in the series, negative = inhibition was 8.17% (inactive). `O=C(CCCN1C(=O)/C(=C/c2ccco2)SC1=S)Nc1ccccc1`: the Potency was 31.6 µM (active). For `Cc1nnc(NC(=O)/C=C/c2ccco2)s1`, the Potency was 11.2 µM (active). As to `CCc1ccccc1N(CC(=O)NCCSCc1ccco1)S(C)(=O)=O`, the Potency was 17.8 µM (active). As for `CCOC(=O)C1=C(c2ccccc2)NC(=O)NC1c1cc(OCC)c(O)c([N+](=O)[O-])c1` (stereo not given), the largest response in the series, negative = inhibition is 10.9% (inactive). For the molecule `O=C(CCCN1C(=O)/C(=C/c2ccccc2)SC1=S)Nc1ccc(O)cc1`, the largest response in the series, negative = inhibition is 12.2% (inactive). In the case of `Cn1c(CCN2CCCC2)nc2cc(NS(=O)(=O)c3ccccc3)ccc21`, the largest response in the series, negative = inhibition was 1.01% (inactive). Take `O=C(CN(C(=O)c1csnn1)c1cccc(Cl)c1)NC1CCCC1`: the largest response in the series, negative = inhibition is 5.89% (inactive). Turning to `O=C(N/N=C/c1ccccn1)C12CC3CC(CC(C3)C1)C2`, the largest response in the series, negative = inhibition was -35% (inactive). On to `CC(O)COc1ccccc1` (stereo not given), for which the largest response in the series, negative = inhibition was 12.6% (inactive). For the molecule `c1ccc(Cc2nn3c(Cn4cnc5ccccc54)nnc3s2)cc1`, the largest response in the series, negative = inhibition is -63.8% (inactive). As to `CC1CCC(NS(=O)(=O)c2ccc3c(c2)n(C)c(=O)c(=O)n3C)CC1` (stereo not given), the largest response in the series, negative = inhibition was 8.22% (inactive). Take `Cc1ccc2c(c1)N(CC(=O)NCC1CCCO1)C(=O)CO2` (stereo not given): the largest response in the series, negative = inhibition was 20.7% (inactive). For the molecule `Cc1ccccc1N1CCN(CC(=O)NCc2ccc(Cl)cc2)CC1`, the largest response in the series, negative = inhibition is 9.8% (inactive). Turning to `COCCCNCCOCCOc1ccc(Cl)cc1Br`, the largest response in the series, negative = inhibition is 1.66% (inactive). `COc1cc(/C=N/NC(=O)c2cccnc2)ccc1OC(=O)c1cccc(Br)c1`: the largest response in the series, negative = inhibition is 9.75% (inactive). On to `CSc1ccccc1NC(=O)c1cc(C2CC2)on1`, for which the Potency was 17.8 µM (active). Consider `Cc1ccc(NN=Nc2nc3c([nH]2)c(=O)n(C)c(=O)n3C)cc1`, for which the Potency is 25.1 µM (active). As to `C=CCn1c(CCc2ccc(OC(C)C)cc2)n[nH]c1=S`, the largest response in the series, negative = inhibition was 14.2% (inactive). The same measure, in the same setting: next, `C/C(=N\NC(=O)C(N)=O)c1ccc2c(c1)OCCO2`: -17.8% (inactive); `COc1ccccc1N1CCN(CC(=O)NC(=O)NCc2ccco2)CC1`: 7.58% (inactive); `O=C(Nc1ccc(NC(=O)c2ccco2)c(Cl)c1)c1cccc([N+](=O)[O-])c1`: 5.01% (inactive).

Take `S=C(NCc1ccc2c(c1)OCO2)NCc1ccco1`: the Potency was 39.8 µM (active). Regarding `O=c1cc(-c2ccc(O)c(O)c2)oc2cccc(O)c12`, the largest response in the series, negative = inhibition is -4.56% (inactive). On the same count and under the same terms, next, `S=C(Nc1ccc(Br)cc1)NC1CCN(Cc2ccccc2)CC1`: 5.78% (inactive); `CC(C)=C1SC(N2CCN(c3cccc(C)c3)CC2)=NC1=O`: -3.03% (inactive). In the case of `Cc1cc(=O)oc2c(C)c(OCC(=O)NCCc3ccc(S(N)(=O)=O)cc3)ccc12`, the largest response in the series, negative = inhibition was 11% (inactive). For `Cc1ccccc1Nc1nc(-c2cccnc2)cs1`, the largest response in the series, negative = inhibition is -24.9% (inactive). Regarding `Cc1ccc(NC(=O)CSc2nnc(-c3cnccn3)n2Cc2ccco2)cc1C`, the largest response in the series, negative = inhibition is -38.6% (inactive). Take `CC(C)OC(=O)c1cc(NC(=O)C2C3CCC(O3)C2C(=O)O)cc(C(=O)OC(C)C)c1` (stereo not given): the largest response in the series, negative = inhibition is 12.5% (inactive).

In the case of `S=c1[nH]nc(-c2ccco2)n1/N=C/c1ccccc1`, the largest response in the series, negative = inhibition was -17.1% (inactive). With `CN(CC(=O)Nc1c(Cl)cccc1Cl)C(=O)c1ccncc1`, the largest response in the series, negative = inhibition is 13.1% (inactive). With `COc1cc(NC(=S)N2CCCC(C)C2)cc(OC)c1OC` (stereo not given), the Potency is 20 µM (active). For `CCOC(=O)N1CCN(C(=O)c2ccc3c(=O)n(CCc4ccc(OC)c(OC)c4)c(=O)[nH]c3c2)CC1`, the largest response in the series, negative = inhibition was 8.01% (inactive). With `COc1cccc(CCNC(=O)c2cccc(NC(=O)C3=C(C)OCCS3)c2)c1`, the largest response in the series, negative = inhibition is 3.98% (inactive). Regarding `COc1cc(C(=S)N2CCOCC2)cc(OC)c1OC(=O)c1ccc([N+](=O)[O-])cc1[N+](=O)[O-]`, the largest response in the series, negative = inhibition is 7.82% (inactive). Consider `Cc1cccc(C(=O)Nc2ccc(Oc3cnccn3)cc2)c1`, for which the largest response in the series, negative = inhibition is 11% (inactive).

For the molecule `COc1ccccc1NC(=O)c1ccc2nc(N3C(=O)CCC3=O)sc2c1`, the largest response in the series, negative = inhibition was 10.7% (inactive). As for `O=C1CSC(c2ccc(Cl)cc2)N1` (stereo not given), the Potency was 79.4 µM (active). Take `CCOc1ccc(C(=O)CCN2CCOCC2)cc1`: the largest response in the series, negative = inhibition was -10.8% (inactive). For the molecule `CCOC(=O)c1c(S(=O)(=O)Nc2cccc(Cl)c2)c(C)n(C)c1C`, the largest response in the series, negative = inhibition is 17.3% (inactive).

In the case of `COc1ccc(C2/C=C\CN(C(=O)c3ccc(C)cc3)C(Cc3ccccc3)C(=O)N2Cc2ccc(F)cc2)cc1` (stereo not given), the largest response in the series, negative = inhibition was -6.91% (inactive). With `Cn1c(SCC(=O)N2CCCc3ccccc32)nc2ccccc2c1=O`, the largest response in the series, negative = inhibition was 0.535% (inactive). Turning to `CSCCC(NS(=O)(=O)c1ccc(C)cc1)C(=O)NCCc1c[nH]c2ccccc12` (stereo not given), the largest response in the series, negative = inhibition is 6.95% (inactive). The same measure, in the same setting: next, `O=C(O)c1ccc(NC(=O)c2ccc(COc3ccc(Cl)cc3)o2)cc1`: 9.95% (inactive); `Cc1ccc(-c2nc(C#N)c(NCCCn3ccnc3)o2)cc1`: -4.22% (inactive).

Regarding `CC(=O)Nc1ccc(S(=O)(=O)Nc2cc(C)cn(Cc3ccc(C)cc3)c2=O)cc1`, the largest response in the series, negative = inhibition is 1.38% (inactive).

As to `Clc1ccc(N/N=C/c2cccs2)nn1`, the largest response in the series, negative = inhibition is -26.9% (inactive). Turning to `Nc1nc(Nc2ccccc2)nc(NCCO)c1[N+](=O)[O-]`, the largest response in the series, negative = inhibition was 13.5% (inactive).

Turning to `CCOC(=O)c1sc(=S)n2c1[nH]c(=O)c1ccc(C(=O)OC)cc12`, the Potency is 15.8 µM (active). As for `O=C(c1ccc(Cl)c(S(=O)(=O)N2CCCCC2)c1)N1CCCCCC1`, the largest response in the series, negative = inhibition is 16.4% (inactive). For `CCOC(=O)c1sc(NC(=O)CSc2nc(C)cc(C(F)(F)F)n2)c(C#N)c1C`, the Potency was 20 µM (active). With `CCCCNc1nc(C)nc2c1nc(-c1ccccc1)n2CCCCN(CC)CC`, the largest response in the series, negative = inhibition is 23.3% (inactive). With `O=c1nc2s/c(=C\c3ccco3)c(=O)n2nc1Cc1ccccc1`, the Potency is 28.2 µM (active). Take `CCCn1cc(S(=O)(=O)c2ccc(C)cc2)c(=O)c2cc(OCC)ccc21`: the largest response in the series, negative = inhibition was 0.066% (inactive).

For `O=C(CN1CCOCC1)N/N=C/c1ccc(-c2ccc(Br)cc2)o1`, the largest response in the series, negative = inhibition is -29.3% (inactive). Consider `CCn1c2ccc(F)cc2c2nnc(SCCN3CCOCC3)nc21`, for which the largest response in the series, negative = inhibition was -2.54% (inactive).

`COc1ccc(OCc2nnc3n2N=C(c2ccccc2)C(CC(=O)O)S3)cc1` (stereo not given): the Potency was 4.47 µM (active).
